Results published in PubChem BioAssay (EPA / NIEHS).
Calls of active or inactive are those of the source. The calls were made as follows: active = hit-call score of the fitted dose curve at least 0.9, where 1 is the maximum; inactive = score below 0.9.

What was measured:
[1] = target: Nuclear respiratory factor 1 (Homo sapiens) (UniProt Q16656); experiment: ATG_NRF1_CIS: Attagene CIS-FACTORIAL HepG2 Assay for human Nuclear Respiratory Factor 1 (NRF1) Orphan Gene (AID 2282987); details: HepG2 NRF1 cis-element reporter, Attagene multiplex; actives raise or lower the signal
Sequence of Nuclear respiratory factor 1 (Homo sapiens) (Q16656 whole entry, looked up): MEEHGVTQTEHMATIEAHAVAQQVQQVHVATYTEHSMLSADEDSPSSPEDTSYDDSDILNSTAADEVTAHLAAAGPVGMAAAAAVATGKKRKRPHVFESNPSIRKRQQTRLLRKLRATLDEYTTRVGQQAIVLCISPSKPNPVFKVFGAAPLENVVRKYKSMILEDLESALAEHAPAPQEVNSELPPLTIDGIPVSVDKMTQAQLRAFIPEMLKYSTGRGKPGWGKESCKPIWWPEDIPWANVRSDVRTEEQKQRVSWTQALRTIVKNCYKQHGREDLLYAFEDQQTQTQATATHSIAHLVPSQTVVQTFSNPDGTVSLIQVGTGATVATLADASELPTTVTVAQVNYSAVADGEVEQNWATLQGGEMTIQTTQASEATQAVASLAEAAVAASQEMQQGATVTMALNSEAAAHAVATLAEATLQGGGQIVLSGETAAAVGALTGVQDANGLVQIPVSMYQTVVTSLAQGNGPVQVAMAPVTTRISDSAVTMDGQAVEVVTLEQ
Outline: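 Multiplexed cis-reporter assay, HepG2 cells, 24 h treatment. Total RNA → oligo(dT) RT → PCR with reporter-specific primers → 6-FAM primer extension → HpaI cut → CE. Bidirectional fit vs DMSO.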

[2] = ATG_NFI_CIS: Attagene CIS-FACTORIAL HepG2 Assay for human Nuclear Factor I (NFI) (AID 2282989); details: HepG2 cis-regulatory reporter, NFI response element transcription; actives raise or lower the signal
Outline: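 Read-out: reporter mRNA via RT-PCR plus capillary electrophoresis with fluorescence detection. Transiently transfected HepG2 (endogenous TF activity on cis promoters), 24 h compound exposure; gain or loss of signal fitted against DMSO.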

[3] = target: Myc proto-oncogene protein (Homo sapiens) (UniProt P01106); experiment: ATG_Myc_CIS: Attagene CIS-FACTORIAL HepG2 Assay for human Myelocytomatosis (Myc) Proto-Oncogene Transcription Factor (AID 2282990); details: HepG2, Attagene cis-reporter transcription factor activity; actives raise or lower the signal
Sequence of Myc proto-oncogene protein (Homo sapiens) (P01106 whole entry, looked up): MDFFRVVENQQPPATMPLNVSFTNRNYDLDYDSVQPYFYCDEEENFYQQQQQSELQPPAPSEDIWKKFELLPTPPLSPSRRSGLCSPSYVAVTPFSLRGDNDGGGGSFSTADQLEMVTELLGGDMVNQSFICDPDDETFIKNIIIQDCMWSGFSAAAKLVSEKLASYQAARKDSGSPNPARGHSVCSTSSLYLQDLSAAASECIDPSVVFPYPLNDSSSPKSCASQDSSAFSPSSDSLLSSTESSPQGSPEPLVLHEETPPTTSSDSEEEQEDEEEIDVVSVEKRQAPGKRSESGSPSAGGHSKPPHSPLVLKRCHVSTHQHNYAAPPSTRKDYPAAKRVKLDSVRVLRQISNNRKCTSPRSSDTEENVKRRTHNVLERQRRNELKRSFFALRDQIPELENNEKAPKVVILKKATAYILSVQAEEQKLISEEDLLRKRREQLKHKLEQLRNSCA
Outline: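 HepG2 cells transiently transfected with multiple cis-promoter-driven reporter transcription units, so endogenous TF activity is read. After 24 h compound exposure, reporter mRNA was quantified by RT-PCR, 6-FAM labelling, HpaI digestion and capillary electrophoresis; bidirectional fit versus DMSO.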

[4] = ATG_NF_kB_CIS: Attagene CIS-FACTORIAL HepG2 Assay for human Nuclear Factor Kappa B (NF-kB) (AID 2282991); details: HepG2 Attagene cis-factorial NF-kB reporter mRNA; actives raise or lower the signal
Outline: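 Transient MRTU transfection of human HepG2 liver cells → 24 h chemical exposure → total RNA, oligo(dT) RT → PCR, 6-FAM primer extension, HpaI digest 2 h 37 C → CE fragment analysis. Bidirectional fitting, DMSO negative control.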

[5] = ATG_NRF2_ARE_CIS: Attagene CIS-FACTORIAL HepG2 Assay for human Nuclear Factor Erythroid 2 Related Factor 2 (NFR2) response to Antioxidant Response Elements (ARE) (AID 2282992); details: HepG2 Attagene ARE/NRF2 reporter, transcription factor activity; actives raise or lower the signal;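 as to AC50: reporter mRNA level measured by RT-PCR and capillary electrophoresis fluorescence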
Outline: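 Multiplexed reporter mRNA profiling in HepG2 after a 24 h chemical exposure. Curves fitted in both directions relative to DMSO negative control.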

[6] = ATG_Oct_MLP_CIS: Attagene CIS-FACTORIAL HepG2 Assay for human Octamer-Binding Transcription Factor (Oct) (AID 2282993); details: HepG2 Attagene cis-factorial Oct reporter, mRNA; actives raise or lower the signal
Outline: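 Read-out: reporter mRNA via RT-PCR plus capillary electrophoresis of 6-FAM-labelled fragments. Transiently transfected HepG2, 24 h exposure, endogenous TF activity on cis elements. Gain or loss of signal fitted relative to DMSO.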

[7] = target: Cellular tumor antigen p53 (Homo sapiens) (UniProt P04637); experiment: ATG_p53_CIS: Attagene CIS-FACTORIAL HepG2 Assay for human p53 Transcription Factor (AID 2282994); details: HepG2 p53 cis-element reporter, Attagene mRNA; actives raise or lower the signal
Sequence of Cellular tumor antigen p53 (Homo sapiens) (P04637 whole entry, looked up): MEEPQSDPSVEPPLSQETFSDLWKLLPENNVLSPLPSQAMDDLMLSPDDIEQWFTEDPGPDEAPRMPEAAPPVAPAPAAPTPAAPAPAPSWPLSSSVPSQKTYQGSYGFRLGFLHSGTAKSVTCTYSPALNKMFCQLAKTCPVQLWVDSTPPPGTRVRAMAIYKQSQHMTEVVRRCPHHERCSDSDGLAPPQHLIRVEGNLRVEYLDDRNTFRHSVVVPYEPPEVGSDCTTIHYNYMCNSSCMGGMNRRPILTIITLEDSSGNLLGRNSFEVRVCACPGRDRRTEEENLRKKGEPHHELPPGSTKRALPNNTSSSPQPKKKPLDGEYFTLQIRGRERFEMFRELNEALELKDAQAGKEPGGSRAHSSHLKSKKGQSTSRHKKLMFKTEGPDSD
Outline: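 Multiplexed reporter mRNA assay in human HepG2 liver cells; cis-regulated units report endogenous factor activity. Values come from bidirectional curve fitting against DMSO negative control after 24 h treatment.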

[8] = BSK_3C_TissueFactor: BioMAP Diversity Plus: 3C Assay for Tissue Factor Biomarker Activity (AID 2282997); details: BioMAP 3C HUVEC, tissue factor biomarker readout; actives raise or lower the signal
Outline: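 HUVEC were treated 24 h, then surface tissue factor measured by ELISA and fitted bidirectionally against DMSO. Parallel SRB total-protein staining assessed overt cytotoxicity at the same time point.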

[9] = BSK_3C_uPAR: BioMAP Diversity Plus: 3C Assay for Urokinase-type plasminogen activator receptor (uPAR) Biomarker Activity (AID 2282998); details: BioMAP 3C HUVEC, uPAR biomarker ELISA; actives raise or lower the signal
Outline: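 HUVEC primary cells; 24 h post-dose; uPAR by ELISA; gain or loss of signal fitted bidirectionally vs DMSO baseline.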

[10] = BSK_3C_VCAM1: BioMAP Diversity Plus: 3C Assay for Vascular cell adhesion molecule 1 (VCAM1) Biomarker Activity (AID 2282999); details: BioMAP 3C HUVEC, VCAM1 ELISA, cytokine-stimulated; actives raise or lower the signal
Outline: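 Human umbilical vein endothelial cells were dosed with compound for 24 h, after which cell-surface VCAM-1 was quantified by ELISA. Bidirectional curve fitting used DMSO as negative control and activity baseline.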

Measured: AC50

CCNC(=S)NCC
inactive: [1] | [2] | [3] | [4] | [5] | [6] | [7]

COc1ccc2[nH]cc(CCNC(C)=O)c2c1
inactive: [1] | [2] | [3] | [4] | [5] | [6] | [7]

CC(C)COC(=O)c1ccccc1
inactive: [1] | [2] | [3] | [4] | [5] | [6] | [7]

CCCC(O)C(CC)CO (stereo not given)
inactive: [1] | [2] | [3] | [4] | [5] | [6] | [7]

CC1=CCC(C(C)(C)O)CC1 (stereo not given)
inactive: [1] | [2] | [3] | [4] | [5] | [6] | [7]

CC/C=C\CCOC(=O)C(C)C
inactive: [1] | [2] | [3] | [4] | [5] | [6] | [7]

CC(C)(C)c1cc(CCC(=O)OCCSCCOC(=O)CCc2cc(C(C)(C)C)c(O)c(C(C)(C)C)c2)cc(C(C)(C)C)c1O
inactive: [1] | [2] | [3] | [4] | [5] | [6] | [7]

CCCCCCCCOS(=O)(=O)O
inactive: [1] | [2] | [3] | [4] | [5] | [6] | [7]

CCCCCCCCCCCCOCCOS(=O)(=O)O
inactive: [1] | [2] | [3] | [4] | [5] | [6] | [7]

O=C(OCc1ccccc1)c1ccccc1O
active: [2] 178 µM | [5] 64.4 µM | [7] 145 µM
inactive: [1] | [3] | [4]

CC(C)COC(=O)c1ccccc1O
inactive: [1] | [2] | [3] | [4] | [5] | [6] | [7]

OC[C@H]1O[C@@H](O[C@H]2[C@H](O)[C@@H](O)[C@H](O)O[C@@H]2CO)[C@H](O)[C@@H](O)[C@H]1O
inactive: [1] | [2] | [3] | [4] | [5] | [7]

CC(C)CCCC(C)(C)O
inactive: [1] | [2] | [3] | [4] | [5] | [6] | [7] | [8] | [9] | [10]

[Cl][Dy]([Cl])[Cl]
inactive: [1] | [2] | [3] | [4] | [6] | [7]

CC/C=C\C#N
inactive: [1] | [2] | [3] | [4] | [5] | [6] | [7]

O=S1(=O)CC(Cl)(Cl)C(Cl)(Cl)C1
inactive: [1] | [2] | [3] | [4] | [6]
active: [5] 0.485 µM | [7] 2.67 µM | [8] 0.556 µM | [9] 0.695 µM | [10] 0.618 µM

O=Cc1ccccc1O
inactive: [1] | [2] | [3] | [4] | [5] | [7]

CCOC(=O)CC1(C)OCC(C)O1 (stereo not given)
inactive: [1] | [2] | [3] | [4] | [5] | [6] | [7]

CCn1cc(C(=O)O)c(=O)c2ccc(C)nc21
inactive: [1] | [2] | [3] | [4] | [5] | [6] | [8] | [9] | [10]

OCCN1CCOCC1
inactive: [1] | [2] | [3] | [4] | [5] | [8] | [9] | [10]

CC(C)C(=O)c1ccccc1
inactive: [1] | [2] | [3] | [4] | [6] | [7]

CC(C)Cc1ccccc1
inactive: [1] | [2] | [3] | [4] | [6] | [7]

CCCCOCCOCCO
inactive: [1] | [2] | [3] | [4] | [5] | [6] | [8] | [9] | [10]

C=C1CC/C=C(\C)CC[C@@H]2[C@@H]1CC2(C)C
inactive: [1] | [2] | [3] | [4] | [6] | [7]
active: [5] 100 µM | [8] 16.8 µM | [9] 33.9 µM | [10] 30.1 µM

CCOC(=O)CCCCCCCCC(=O)OCC
inactive: [1] | [2] | [3] | [4] | [5] | [6] | [7] | [8] | [9] | [10]

CC=CC(=O)C1=C(C)C=CCC1(C)C
inactive: [1] | [2] | [3] | [4] | [5] | [6] | [8] | [9] | [10]

COC(=O)c1ccc(C(=O)OC)cc1
inactive: [1] | [2] | [3] | [4] | [5] | [6] | [7] | [8] | [9] | [10]

c1ccc(Sc2ccccc2)cc1
active: [8] 33 µM | [9] 32 µM | [10] 39.1 µM
inactive: [1] | [2] | [3] | [4] | [5]

CCC(C)(C)C1CCC(=O)CC1
inactive: [1] | [2] | [3] | [4] | [5] | [7]

CCCCC1CCCCC(=O)O1 (stereo not given)
inactive: [1] | [2] | [3] | [4] | [6] | [7]

c1ccc2scnc2c1
inactive: [1] | [2] | [3] | [4] | [6] | [7]

CC(C)Cc1ccc(C(C)C(=O)O)cc1 (stereo not given)
inactive: [1] | [2] | [3] | [4] | [5] | [7] | [8] | [9] | [10]

CC(=O)c1cccnc1
inactive: [1] | [2] | [3] | [4] | [6] | [7]

OCC=Cc1ccccc1
inactive: [1] | [2] | [3] | [4] | [6]

CC(=O)OC/C=C(C)/C=C/C=C(C)/C=C/C1=C(C)CCCC1(C)C
inactive: [2] | [3] | [6]
active: [1] 167 µM | [4] 39.8 µM | [5] 3.64 µM | [7] 146 µM

CCC=C(C)C=O
inactive: [1] | [2] | [3] | [4] | [5] | [7]

S=c1[nH][nH]c(=S)s1
inactive: [1] | [2] | [3] | [4] | [6] | [7]

O=S(=O)(O)c1cc(S(=O)(=O)O)c2c(N=Nc3ccccc3)c(O)ccc2c1
inactive: [1] | [2] | [3] | [4] | [6] | [7]

CCCCC(CC)COCCO (stereo not given)
inactive: [1] | [2] | [3] | [4] | [5] | [7]

COc1ccccc1NC(=O)CC(C)=O
inactive: [1] | [2] | [3] | [4] | [5] | [6] | [7] | [8] | [9] | [10]

CCCCCC#CC(=O)OC
inactive: [1] | [2] | [3] | [6] | [7]
active: [4] 23.1 µM

C=C(C)C(N)=O
inactive: [1] | [2] | [3] | [4] | [5] | [7] | [8] | [9] | [10]

CCCCCCCCOC(=O)c1ccc(O)cc1
inactive: [1] | [2] | [3] | [4] | [6]

CC(=O)CC(C)(C)C1CCCCC1
inactive: [1] | [2] | [3] | [4] | [6] | [7]

CC(=O)CCC(=O)O
inactive: [1] | [2] | [3] | [5] | [6]

O=c1cc(-c2ccc(O)cc2)oc2cc(O)cc(O)c12
active: [6] 26.5 µM
inactive: [1] | [2] | [3] | [5] | [7]

C=CC(O)CCCCC (stereo not given)
active: [5] 38 µM | [6] 45.6 µM
inactive: [1] | [2] | [3] | [7]

CC(=O)c1ccc2ccccc2c1
inactive: [1] | [2] | [3] | [5] | [6]

O=C(C=Cc1ccccc1)OCCCc1ccccc1
inactive: [1] | [2] | [3] | [4] | [7]

CCc1cccc(O)c1
inactive: [1] | [2] | [3] | [5] | [6] | [7]

C1CCCNCC1
inactive: [1] | [2] | [3] | [5] | [6]

CCCCOCCOC(=O)c1ccccc1C(=O)OCCOCCCC
active: [5] 37.7 µM
inactive: [1] | [2] | [3] | [6] | [7]

CC(CO)(CO)[N+](=O)[O-]
inactive: [1] | [2] | [3] | [5] | [6]

CCCOC(=O)CC
inactive: [1] | [2] | [3] | [5] | [6]

CC(=O)OCC=C(C)CCC=C(C)CCC=C(C)C
inactive: [3] | [4] | [6] | [8] | [9] | [10]
active: [1] 154 µM | [2] 157 µM

COc1ccc(C(C)=O)cc1
inactive: [1] | [2] | [3] | [5] | [6]

N#CCCNCCC#N
inactive: [1] | [2] | [3] | [5] | [6]

CC(C)(C)c1cccc(O)c1
inactive: [1] | [2] | [3] | [4] | [6] | [7] | [8] | [10]
active: [9] 0.016 µM

C/C=C(\C)C(=O)OC/C=C(\C)CCC=C(C)C
active: [5] 100 µM
inactive: [1] | [2] | [3] | [6] | [7]
